# From the supplement of paper PMC11732987, “Enantioselective OTUD7B fragment discovery through chemoproteomics screening and high-throughput optimisation” (Communications Chemistry, 2025)
# Unmarked numbers belong to inactive results.
# How the values were obtained:
# Test in all cases: log2 ratio of Biotin-Ahx-Ub-VS probe labelling (fragment/DMSO); higher = less target engagement (more negative = stronger competition), active = hit call of the paper (q ≤ 0.05, log2 ratio ≤ -1)
# Conditions in all cases: compound concentration: 200 uM; treatment time: 3 h
# ALG13 = biological target: T1, ALG13 (UniProt Q9NP73)
# T1 sequence (whole entry): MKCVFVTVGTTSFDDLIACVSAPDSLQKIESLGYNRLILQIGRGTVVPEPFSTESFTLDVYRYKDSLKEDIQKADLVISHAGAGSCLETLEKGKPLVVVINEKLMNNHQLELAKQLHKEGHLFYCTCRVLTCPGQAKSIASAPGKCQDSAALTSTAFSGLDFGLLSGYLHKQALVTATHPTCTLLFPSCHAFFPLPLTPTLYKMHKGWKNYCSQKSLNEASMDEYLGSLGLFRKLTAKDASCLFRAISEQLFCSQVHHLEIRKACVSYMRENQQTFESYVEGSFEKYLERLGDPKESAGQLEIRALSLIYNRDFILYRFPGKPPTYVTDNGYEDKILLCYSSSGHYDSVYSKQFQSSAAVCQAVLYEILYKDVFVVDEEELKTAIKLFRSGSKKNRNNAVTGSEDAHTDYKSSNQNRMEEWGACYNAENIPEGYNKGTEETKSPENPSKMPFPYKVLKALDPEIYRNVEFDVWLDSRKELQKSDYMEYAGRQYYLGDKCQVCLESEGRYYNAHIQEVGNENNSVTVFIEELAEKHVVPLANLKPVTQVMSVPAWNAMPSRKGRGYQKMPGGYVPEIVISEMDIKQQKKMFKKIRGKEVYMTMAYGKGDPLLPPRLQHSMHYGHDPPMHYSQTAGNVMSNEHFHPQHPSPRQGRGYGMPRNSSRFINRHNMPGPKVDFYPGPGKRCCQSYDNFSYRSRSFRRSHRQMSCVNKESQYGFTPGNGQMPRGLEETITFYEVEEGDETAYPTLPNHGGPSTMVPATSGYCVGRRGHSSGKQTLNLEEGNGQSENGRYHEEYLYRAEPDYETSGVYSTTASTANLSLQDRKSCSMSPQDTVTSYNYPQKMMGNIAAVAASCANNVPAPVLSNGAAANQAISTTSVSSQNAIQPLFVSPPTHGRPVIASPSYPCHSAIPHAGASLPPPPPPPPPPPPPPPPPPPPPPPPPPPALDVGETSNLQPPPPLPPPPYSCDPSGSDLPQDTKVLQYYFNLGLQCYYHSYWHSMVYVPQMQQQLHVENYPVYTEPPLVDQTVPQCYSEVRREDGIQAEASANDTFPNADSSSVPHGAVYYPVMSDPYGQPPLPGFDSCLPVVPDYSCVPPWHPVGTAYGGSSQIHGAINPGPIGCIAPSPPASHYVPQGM
# Outline: (§1)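 Fragment (200 µM) or vehicle was incubated for 3 h with triplicate HEK293T lysate samples of 495 µg, which were then treated with Biotin-Ahx-Ub-VS at 0.5 µM final for 1 h. Labelled DUBs were enriched on NeutrAvidin, digested with LysC and trypsin, and analysed by diaPASEF LC-MS/MS. Values are average log2 fragment/vehicle ratios from an unpaired t-test on global-median-normalised Spectronaut label-free quantities, using proteins with ≥2 unique peptides.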
# ATXN3 = ATXN3 (UniProt P54252)
# Chain of ATXN3 (P54252 whole entry): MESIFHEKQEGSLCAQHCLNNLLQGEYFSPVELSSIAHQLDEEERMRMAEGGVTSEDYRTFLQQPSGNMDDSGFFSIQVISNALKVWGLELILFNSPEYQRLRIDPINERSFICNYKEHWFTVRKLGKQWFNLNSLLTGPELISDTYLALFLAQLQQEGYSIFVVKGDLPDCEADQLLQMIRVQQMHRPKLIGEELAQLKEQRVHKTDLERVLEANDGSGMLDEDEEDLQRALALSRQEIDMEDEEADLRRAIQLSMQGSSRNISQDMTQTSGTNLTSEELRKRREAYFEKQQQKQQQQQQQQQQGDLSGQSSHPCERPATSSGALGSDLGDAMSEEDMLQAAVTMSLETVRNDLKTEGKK
# Outline: as §1
# BAP1 = biological target: T2, BAP1 (UniProt Q92560)
# T2 sequence (whole entry): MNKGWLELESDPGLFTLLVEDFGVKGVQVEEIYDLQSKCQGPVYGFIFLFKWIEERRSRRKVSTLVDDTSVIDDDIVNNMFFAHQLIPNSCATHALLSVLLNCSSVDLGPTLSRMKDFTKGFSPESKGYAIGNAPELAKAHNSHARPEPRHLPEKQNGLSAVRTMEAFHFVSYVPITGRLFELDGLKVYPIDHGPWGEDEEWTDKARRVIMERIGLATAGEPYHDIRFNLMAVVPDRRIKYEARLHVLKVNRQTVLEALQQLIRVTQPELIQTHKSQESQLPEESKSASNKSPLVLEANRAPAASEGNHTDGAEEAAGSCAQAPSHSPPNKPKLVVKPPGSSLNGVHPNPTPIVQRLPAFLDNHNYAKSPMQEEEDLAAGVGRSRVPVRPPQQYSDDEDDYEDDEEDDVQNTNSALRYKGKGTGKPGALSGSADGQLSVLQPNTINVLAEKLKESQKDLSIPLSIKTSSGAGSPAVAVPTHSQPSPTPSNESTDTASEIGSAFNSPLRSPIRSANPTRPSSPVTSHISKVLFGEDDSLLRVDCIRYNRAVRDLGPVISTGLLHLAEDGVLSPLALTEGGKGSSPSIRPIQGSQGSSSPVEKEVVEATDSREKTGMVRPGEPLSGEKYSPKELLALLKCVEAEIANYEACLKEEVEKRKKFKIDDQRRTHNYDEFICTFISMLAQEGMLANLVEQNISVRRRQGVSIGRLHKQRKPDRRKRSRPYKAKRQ
# Outline: as §1
# EIF3F = EIF3F (UniProt O00303)
# Chain of EIF3F (O00303 whole entry): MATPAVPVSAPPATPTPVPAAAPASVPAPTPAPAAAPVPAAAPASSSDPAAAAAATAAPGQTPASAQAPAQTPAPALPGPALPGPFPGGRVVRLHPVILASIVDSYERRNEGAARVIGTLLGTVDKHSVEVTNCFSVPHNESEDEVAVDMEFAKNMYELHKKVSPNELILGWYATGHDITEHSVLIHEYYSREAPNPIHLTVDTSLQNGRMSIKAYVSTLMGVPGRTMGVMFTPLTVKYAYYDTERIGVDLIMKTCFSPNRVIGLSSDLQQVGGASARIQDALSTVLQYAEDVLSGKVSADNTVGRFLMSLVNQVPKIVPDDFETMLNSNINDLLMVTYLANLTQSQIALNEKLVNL
# Outline: as §1
# EIF3H = EIF3H (UniProt O15372)
# Chain of EIF3H (O15372 whole entry): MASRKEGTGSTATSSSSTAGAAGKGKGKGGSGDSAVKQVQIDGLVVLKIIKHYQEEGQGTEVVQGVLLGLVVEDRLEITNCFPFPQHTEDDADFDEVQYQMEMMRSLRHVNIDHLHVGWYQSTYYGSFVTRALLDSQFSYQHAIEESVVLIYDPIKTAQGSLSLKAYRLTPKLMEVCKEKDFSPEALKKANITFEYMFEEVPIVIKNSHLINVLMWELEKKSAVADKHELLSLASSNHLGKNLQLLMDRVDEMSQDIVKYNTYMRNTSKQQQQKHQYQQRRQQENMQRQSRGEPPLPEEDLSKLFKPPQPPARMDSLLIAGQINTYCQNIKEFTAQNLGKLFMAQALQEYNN
# Outline: as §1
# FAM105A = biological target: T3, FAM105A (UniProt Q9NUU6)
# T3 sequence (whole entry): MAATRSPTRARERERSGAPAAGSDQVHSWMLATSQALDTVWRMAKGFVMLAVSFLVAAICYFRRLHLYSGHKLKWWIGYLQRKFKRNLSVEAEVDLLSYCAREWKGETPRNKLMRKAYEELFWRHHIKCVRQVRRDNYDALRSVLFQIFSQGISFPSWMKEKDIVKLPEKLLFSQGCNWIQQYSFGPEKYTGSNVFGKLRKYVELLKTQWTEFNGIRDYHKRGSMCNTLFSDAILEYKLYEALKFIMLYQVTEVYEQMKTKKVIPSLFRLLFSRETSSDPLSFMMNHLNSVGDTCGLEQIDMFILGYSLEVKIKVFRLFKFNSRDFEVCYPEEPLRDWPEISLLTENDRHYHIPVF
# Outline: as §1
# OTUB1 = OTUB1 (UniProt Q96FW1)
# Chain of OTUB1 (Q96FW1 whole entry): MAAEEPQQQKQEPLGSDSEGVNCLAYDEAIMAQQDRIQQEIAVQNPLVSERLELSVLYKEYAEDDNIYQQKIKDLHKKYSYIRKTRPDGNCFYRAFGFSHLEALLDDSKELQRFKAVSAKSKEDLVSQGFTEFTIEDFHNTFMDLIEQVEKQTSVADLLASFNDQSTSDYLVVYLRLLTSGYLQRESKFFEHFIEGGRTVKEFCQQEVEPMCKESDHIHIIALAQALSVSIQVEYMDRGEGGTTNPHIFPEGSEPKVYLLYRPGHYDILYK
# Outline: as §1
# OTUD4 = biological target: T4, OTUD4 (UniProt Q01804)
# T4 sequence (whole entry): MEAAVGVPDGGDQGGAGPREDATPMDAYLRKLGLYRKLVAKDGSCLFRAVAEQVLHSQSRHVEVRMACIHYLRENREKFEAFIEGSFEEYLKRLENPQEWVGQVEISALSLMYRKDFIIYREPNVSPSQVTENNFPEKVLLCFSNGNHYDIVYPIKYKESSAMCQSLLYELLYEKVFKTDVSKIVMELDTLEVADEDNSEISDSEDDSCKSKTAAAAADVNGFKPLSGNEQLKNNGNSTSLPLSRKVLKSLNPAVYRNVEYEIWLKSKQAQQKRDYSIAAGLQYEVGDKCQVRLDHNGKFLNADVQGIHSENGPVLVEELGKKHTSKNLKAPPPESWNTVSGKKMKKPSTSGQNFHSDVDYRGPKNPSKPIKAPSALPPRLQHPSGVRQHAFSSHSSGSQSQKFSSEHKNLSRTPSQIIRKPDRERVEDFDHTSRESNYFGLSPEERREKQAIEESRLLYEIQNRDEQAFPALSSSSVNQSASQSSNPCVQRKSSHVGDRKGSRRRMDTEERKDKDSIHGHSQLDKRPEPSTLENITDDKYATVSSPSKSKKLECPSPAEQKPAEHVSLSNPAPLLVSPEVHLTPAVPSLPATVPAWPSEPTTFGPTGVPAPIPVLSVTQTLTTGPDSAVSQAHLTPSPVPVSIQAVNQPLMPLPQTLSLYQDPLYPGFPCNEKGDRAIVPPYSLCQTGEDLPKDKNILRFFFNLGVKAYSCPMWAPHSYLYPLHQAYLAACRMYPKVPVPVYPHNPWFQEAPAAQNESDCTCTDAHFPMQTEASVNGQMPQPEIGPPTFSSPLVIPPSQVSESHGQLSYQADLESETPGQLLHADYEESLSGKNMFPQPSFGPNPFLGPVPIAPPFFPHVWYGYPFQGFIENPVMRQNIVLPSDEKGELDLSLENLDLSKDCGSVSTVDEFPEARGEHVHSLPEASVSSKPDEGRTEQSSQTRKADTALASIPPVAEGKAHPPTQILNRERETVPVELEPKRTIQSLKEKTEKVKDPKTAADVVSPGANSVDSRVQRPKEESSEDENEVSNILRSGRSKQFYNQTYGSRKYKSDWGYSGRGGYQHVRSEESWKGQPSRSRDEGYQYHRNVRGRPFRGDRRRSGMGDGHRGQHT
# Outline: as §1
# OTUD5 = biological target: T5, OTUD5 (UniProt Q96G74)
# T5 sequence (whole entry): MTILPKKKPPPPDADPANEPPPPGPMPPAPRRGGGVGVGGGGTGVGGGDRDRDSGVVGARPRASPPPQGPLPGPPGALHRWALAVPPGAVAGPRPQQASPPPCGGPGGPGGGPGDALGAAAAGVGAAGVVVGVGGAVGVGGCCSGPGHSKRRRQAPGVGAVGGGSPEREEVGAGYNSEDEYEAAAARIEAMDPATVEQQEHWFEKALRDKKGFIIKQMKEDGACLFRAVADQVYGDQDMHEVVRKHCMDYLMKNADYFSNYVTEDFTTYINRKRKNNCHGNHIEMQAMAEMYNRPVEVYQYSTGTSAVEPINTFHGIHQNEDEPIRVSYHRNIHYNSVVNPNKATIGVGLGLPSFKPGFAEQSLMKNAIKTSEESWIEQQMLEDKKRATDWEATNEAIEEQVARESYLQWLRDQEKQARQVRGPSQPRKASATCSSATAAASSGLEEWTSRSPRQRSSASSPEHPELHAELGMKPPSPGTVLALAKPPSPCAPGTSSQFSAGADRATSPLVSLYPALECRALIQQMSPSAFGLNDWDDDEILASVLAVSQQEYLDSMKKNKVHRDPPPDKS
# Outline: as §1
structure (smiles),measurement,setting,value
Cc1c(C#N)c(NC(=O)CCl)n(Cc2ccco2)c1C,log2 ratio of Biotin-Ahx-Ub-VS probe labelling,ALG13,0.126
same,log2 ratio of Biotin-Ahx-Ub-VS probe labelling,ATXN3,-0.609
same,log2 ratio of Biotin-Ahx-Ub-VS probe labelling,BAP1,-3.61 (active)
same,log2 ratio of Biotin-Ahx-Ub-VS probe labelling,EIF3F,-0.174
same,log2 ratio of Biotin-Ahx-Ub-VS probe labelling,EIF3H,-0.447
same,log2 ratio of Biotin-Ahx-Ub-VS probe labelling,FAM105A,-0.107
same,log2 ratio of Biotin-Ahx-Ub-VS probe labelling,OTUB1,0.0458
same,log2 ratio of Biotin-Ahx-Ub-VS probe labelling,OTUD4,-0.292
same,log2 ratio of Biotin-Ahx-Ub-VS probe labelling,OTUD5,-0.61
